# Fam108B counter – Fam108B inhibition, counter-screen for RBBP9 inhibitors; AID 1947; inhibition, % at 9.51 µM; recombinant Fam108B, FP-Rh probe fluorescence polarization; 0.33% of 300,000 active;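 active = inhibition above the screen mean inhibition plus 3 SD, computed separately per campaign, cut at about 18% in these data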;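 note: inhibitors lower polarization as less probe binds the enzyme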
# pPAFAH FP inh – inhibitors of human plasma PAF acetylhydrolase (pPAFAH). Q13093. inhibition, % at 3.39 µM. recombinant pPAFAH, FP-rhodamine probe fluorescence polarization. 1.5% of 330,000 active. AID 463082;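 active = inhibition above the mean inhibition across the screen plus 3 SD, cut at about 25% in these data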;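 note: inhibitors block binding of the rhodamine activity-based probe so polarization drops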
# Target sequence (Q13093 whole entry, looked up): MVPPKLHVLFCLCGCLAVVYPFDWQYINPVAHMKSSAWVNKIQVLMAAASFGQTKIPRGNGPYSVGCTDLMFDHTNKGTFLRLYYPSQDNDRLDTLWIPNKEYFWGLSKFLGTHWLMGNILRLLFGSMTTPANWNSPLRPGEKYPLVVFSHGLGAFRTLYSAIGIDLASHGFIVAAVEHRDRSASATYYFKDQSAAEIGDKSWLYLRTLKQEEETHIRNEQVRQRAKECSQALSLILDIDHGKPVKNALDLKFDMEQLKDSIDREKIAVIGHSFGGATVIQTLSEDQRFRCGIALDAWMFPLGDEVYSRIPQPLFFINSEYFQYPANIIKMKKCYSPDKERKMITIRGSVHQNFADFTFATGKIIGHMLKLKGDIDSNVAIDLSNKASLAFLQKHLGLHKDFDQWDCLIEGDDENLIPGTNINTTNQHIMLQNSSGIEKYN
# PME-1 primary – PME-1 (human) inhibition. recombinant PME-1, FP-Rh probe fluorescence polarization. inhibition, % at 5.9 µM. AID 2130. Q9Y570. 0.53% of 320,000 active;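 active = inhibition above the campaign mean of all compounds plus 3 SD, cut at about 26% in these data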;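 note: competitive labeling of PME-1 active site by serine hydrolase directed probe; inhibitors block probe labeling so polarization falls and inhibition rises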
# PAFAH1B3 FP inh – blocks human PAF acetylhydrolase 1B catalytic subunit 3. 0.28% of 340,000 active. inhibition, % at 3.39 µM. Q15102. recombinant PAFAH1B3, FP-rhodamine probe, fluorescence polarization;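 active = inhibition above the screen-wide average of all tested compounds plus 3 SD, cut at about 25% in these data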
# PAFAH1B2 FP inh – blocks human PAF acetylhydrolase 1b catalytic subunit 2. recombinant PAFAH1B2, FP-rhodamine activity probe, fluorescence polarization. inhibition, % at 3.39 µM. 1.2% of 340,000 active. AID 492953;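 active = inhibition above the mean of all tested compounds plus 3 SD, cut at about 24% in these data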
# PAFAH2 FP inh – PAFAH2 (human) inhibition | recombinant PAFAH2, FP-rhodamine activity probe, fluorescence polarization | inhibition, % at 3.39 µM | 0.99% of 340,000 active;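 active = inhibition above the mean over all tested compounds plus 3 SD, cut at about 30% in these data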;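 note: inhibitors block probe labeling of enzyme so polarization drops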
# PAFAH2 confirm – confirmation of human PAFAH2 inhibitors; shares compounds with PAFAH2 FP inh; inhibition, % at 3.39 µM; 65% of 2,300 active; recombinant PAFAH2, FP-rhodamine activity probe, fluorescence polarization;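 active = mean inhibition over three repeats above a set limit taken from the earlier primary screen, cut at about 30% in these data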;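 note: inhibitor blocks binding of rhodamine activity probe so polarization falls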
# Hits are given with their value; . = inactive; / = not tested or not shown. Hits are enriched below; roughly 2.9% of the tested compounds scored in any of these assays.
SMILES,Fam108B counter,pPAFAH FP inh,PME-1 primary,PAFAH1B3 FP inh,PAFAH1B2 FP inh,PAFAH2 FP inh,PAFAH2 confirm
COCCn1c(SCC(=O)Nc2cccc(NC(C)=O)c2)nc2c([nH]c3ccccc32)c1=O,.,.,.,.,.,.,/
O=C(CC1CC2CCC1C2)OCC(=O)c1c[nH]c2ccccc12 (stereo not given),.,.,.,.,.,.,/
COC(=O)CCc1c(C)c(C(=O)c2ccc(F)cc2)c2ccccn12,.,.,.,.,.,.,/
NC1=NC(=Nc2ccc(Br)cc2)c2ccccc21,.,.,.,.,.,.,/
CC(=O)c1cc(-c2ccccc2)n(CCC(=O)NC2CCC(C)CC2)c1C (stereo not given),.,.,.,.,.,.,/
CCCOc1ccc2c3c(c(=O)oc2c1OCCC)CCCC3,.,.,.,.,.,35,.
CCOC(=O)c1sc(N2C(=O)C(O)=C(C(=O)c3ccco3)C2c2cccc([N+](=O)[O-])c2)nc1C (stereo not given),.,.,.,.,.,42,30
Cc1nn(-c2ccccc2)c(C)c1/C=C/C(=O)OC(C)C(=O)Nc1ncc(Cl)cc1Cl (stereo not given),.,.,.,.,.,.,/
CN(C(=O)COC(=O)c1ccc(Cl)c(S(=O)(=O)N2CCCCC2)c1)C1(C#N)CCCCC1,/,.,.,.,.,30,.
COc1ccc(C(=O)OCC(=O)NC(C)(C)C)cc1[N+](=O)[O-],.,.,.,.,.,39,.
CCN(C(=O)COC(=O)c1cc(-c2ccc(C)o2)nc2ccccc12)C1CCS(=O)(=O)C1 (stereo not given),.,.,.,.,.,45.5,.
O=C(COC(=O)/C=C/c1ccc(S(=O)(=O)N2CCOCC2)cc1)NC1CCCCCCC1,.,.,.,.,.,53,32
Cc1cccc(C)c1NC(=O)COC(=O)c1ccc(N2CCCC2)c([N+](=O)[O-])c1,.,.,.,.,.,63.1,58.9
CCC(=O)NC(c1cc(Cl)c2cccnc2c1O)C(C)C (stereo not given),/,.,.,.,.,.,/
Cc1ccc(CC(=O)O/N=C(\N)Cc2ccc([N+](=O)[O-])cc2)cc1,.,.,.,.,.,.,/
CC(C)NC(=O)C1CCCN(S(=O)(=O)c2ccc(-n3cnnn3)cc2)C1 (stereo not given),.,.,.,.,.,.,/
CNc1nnc(C(F)(F)F)s1,.,.,.,.,.,.,/
Cc1ccc(S(=O)(=O)N2CCOCC2)cc1NC(=O)COC(=O)c1ccc(Br)cc1,/,.,/,.,.,41.7,30.6
COc1cc(C(=O)OCC(=O)Nc2cc(S(=O)(=O)N3CCOCC3)ccc2C)ccc1OCC(C)C,.,.,.,.,.,57.7,49.2
CC(NC(=O)COC(=O)/C=C/c1ccc([N+](=O)[O-])cc1)c1ccccc1 (stereo not given),.,.,.,.,.,.,/
Nc1nnc(CC(=O)N/N=C/c2ccc(-c3ccccc3Cl)o2)s1,.,.,.,.,.,30,.
O=C(COC(=O)CC1CC2CCC1C2)NCc1ccc(F)cc1 (stereo not given),/,.,/,.,.,50,39
O=C1/C(=C/c2ccco2)SC(=S)N1c1cccnc1,/,/,/,.,.,32,.
CSCc1c(C(=O)OCC(=O)NC2CCCCC2)oc2ccccc12,/,.,.,.,.,56.6,60.1
O=C(COC(=O)/C=C/c1ccc2c(c1)OCO2)NC1CC1,.,.,.,.,.,56,41
O=C(COC(=O)/C=C/c1cccc(Cl)c1)Nc1ccc(N2CCOCC2)cc1,/,.,/,.,.,.,/
O=S(=O)(c1ccc(-c2csc(Nc3ccc(Br)cc3)n2)cc1)N1CCCC1,.,.,37.6,.,.,30.3,.
Cc1ccc(S(=O)(=O)N(C)C)cc1NC(=O)COC(=O)/C=C/c1ccc2c(c1)OCO2,.,.,.,.,.,57,47
O=C1NC[C@H](c2ccccc2)OC(=O)[C@@H](Cc2ccc(F)cc2)C/C=C\C[C@H]1CC(=O)N(CCO)Cc1ccccc1,/,.,/,.,.,.,/
Cc1ccc(Nc2ncc3c(n2)CC(C)(C)CC3=O)cc1,.,.,.,.,.,.,/

# Screens as filed in PubChem.
